Laboratory results: publication PMC11006913
Substitutions are numbered along the chain they refer to.

Key:
Assay in all cases: PBM; 200 nM protein, PBS
Settings in all cases: dsDNA, one strand shown
NKX2-5 [1] = molecular target: NKX2-5 (Homo sapiens, UniProt P52952 125-210, R139K)
SHOX = SHOX (Homo sapiens, UniProt O15266 103-189)
NKX2-5 [2] = molecular target: NKX2-5 (Homo sapiens, UniProt P52952 125-210)
NKX2-6 [3] = molecular target: T1, NKX2-6 (Homo sapiens, UniProt A6NCS4 118-204, R150C)
T1 sequence: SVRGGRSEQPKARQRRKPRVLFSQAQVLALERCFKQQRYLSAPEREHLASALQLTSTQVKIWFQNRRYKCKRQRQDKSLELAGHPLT

NKX2-4 [4] = molecular target: T2, NKX2-4 (Homo sapiens, UniProt Q9H2Z4 175-261, P217L)
T2 sequence: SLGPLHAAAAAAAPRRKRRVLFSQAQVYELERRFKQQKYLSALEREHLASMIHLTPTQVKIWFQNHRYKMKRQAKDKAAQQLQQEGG

NKX2-4 [5] = molecular target: T3, NKX2-4 (Homo sapiens, UniProt Q9H2Z4 175-261, T231S)
T3 sequence: T2 sequence with L43P, T57S

NKX2-4 [6] = molecular target: T4, NKX2-4 (Homo sapiens, UniProt Q9H2Z4 175-261)
T4 sequence: T2 sequence with L43P

NKX2-6 [7] = molecular target: T5, NKX2-6 (Homo sapiens, UniProt A6NCS4 118-204)
T5 sequence: T1 sequence with C33R

NKX2-4 [8] = molecular target: T6, NKX2-4 (Homo sapiens, UniProt Q9H2Z4 175-261, R246Q)
T6 sequence: T2 sequence with L43P, R72Q

NKX2-6 [9] = molecular target: T7, NKX2-6 (Homo sapiens, UniProt A6NCS4 118-204, F151L)
T7 sequence: T1 sequence with C33R, F34L

NKX3-2 [10] = molecular target: NKX3-2 (Homo sapiens, UniProt P78367 192-278, P234S)
Chain of NKX3-2 (Homo sapiens, UniProt P78367 192-278, P234S) (P78367 192-278 P234S): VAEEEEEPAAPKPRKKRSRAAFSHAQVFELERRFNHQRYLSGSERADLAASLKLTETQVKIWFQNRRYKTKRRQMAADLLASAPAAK

NKX3-2 [11] = molecular target: NKX3-2 (Homo sapiens, UniProt P78367 192-278)
Chain of NKX3-2 (Homo sapiens, UniProt P78367 192-278) (P78367 192-278): as the sequence (P78367 192-278 P234S) above, with S43P counted along it

ALX1 [12] = molecular target: ALX1 (Homo sapiens, UniProt Q15699 118-204, L144V)
Chain of ALX1 (Homo sapiens, UniProt Q15699 118-204, L144V) (Q15699 118-204 L144V): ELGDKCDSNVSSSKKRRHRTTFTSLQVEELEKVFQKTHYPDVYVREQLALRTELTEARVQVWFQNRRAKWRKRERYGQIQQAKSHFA

ALX1 [13] = molecular target: ALX1 (Homo sapiens, UniProt Q15699 118-204, L144R)
Chain of ALX1 (Homo sapiens, UniProt Q15699 118-204, L144R) (Q15699 118-204 L144R): as the sequence (Q15699 118-204 L144V) above, with V27R counted along it

ALX1 [14] = molecular target: ALX1 (Homo sapiens, UniProt Q15699 118-204)
Chain of ALX1 (Homo sapiens, UniProt Q15699 118-204) (Q15699 118-204): as the sequence (Q15699 118-204 L144V) above, with V27L counted along it

HOXB4 [15] = molecular target: HOXB4 (Homo sapiens, UniProt P17483 148-234)
Chain of HOXB4 (Homo sapiens, UniProt P17483 148-234) (P17483 148-234): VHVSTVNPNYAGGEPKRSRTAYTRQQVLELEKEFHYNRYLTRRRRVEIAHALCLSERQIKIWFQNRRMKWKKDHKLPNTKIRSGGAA

HOXB4 [16] = molecular target: HOXB4 (Homo sapiens, UniProt P17483 148-234, V174I)
Chain of HOXB4 (Homo sapiens, UniProt P17483 148-234, V174I) (P17483 148-234 V174I): as the sequence (P17483 148-234) above, with V27I counted along it

Chain of NKX2-5 (Homo sapiens, UniProt P52952 125-210) (P52952 125-210): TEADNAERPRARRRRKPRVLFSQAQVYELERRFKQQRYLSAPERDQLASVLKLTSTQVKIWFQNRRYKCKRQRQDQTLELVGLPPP
Chain of NKX2-5 (Homo sapiens, UniProt P52952 125-210, R139K) (P52952 125-210 R139K): as the sequence (P52952 125-210) above, with R15K counted along it
Chain of SHOX (O15266 103-189): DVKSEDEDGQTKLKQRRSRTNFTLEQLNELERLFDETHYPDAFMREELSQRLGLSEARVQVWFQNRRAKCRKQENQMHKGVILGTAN

## CGGTCCAA
NKX2-5 [1]
  binding signal: 8.45 upbm affinity estimate (log intensity, higher = more binding, comparable within an allelic series)
SHOX
  binding signal: 7.28 upbm affinity estimate (log intensity, higher = more binding, comparable within an allelic series)
NKX2-5 [2]
  binding signal: 8.42 upbm affinity estimate (log intensity, higher = more binding, comparable within an allelic series)

## ACGCGCAG
NKX2-5 [1]
  binding signal: 8.62 upbm affinity estimate (log intensity, higher = more binding, comparable within an allelic series)
SHOX
  binding signal: 7.05 upbm affinity estimate (log intensity, higher = more binding, comparable within an allelic series)
NKX2-6 [3]
  binding signal: 9.46 upbm affinity estimate (log intensity, higher = more binding, comparable within an allelic series)
NKX2-5 [2]
  binding signal: 8.69 upbm affinity estimate (log intensity, higher = more binding, comparable within an allelic series)

## CACTTATA
NKX2-5 [1]
  binding signal: 13.1 upbm affinity estimate (log intensity, higher = more binding, comparable within an allelic series)
NKX2-4 [4]
  binding signal: 12.6 upbm affinity estimate (log intensity, higher = more binding, comparable within an allelic series)
NKX2-4 [5]
  binding signal: 13 upbm affinity estimate (log intensity, higher = more binding, comparable within an allelic series)
NKX2-4 [6]
  binding signal: 12.5 upbm affinity estimate (log intensity, higher = more binding, comparable within an allelic series)
NKX2-6 [3]
  binding signal: 12.1 upbm affinity estimate (log intensity, higher = more binding, comparable within an allelic series)
NKX2-6 [7]
  binding signal: 13.8 upbm affinity estimate (log intensity, higher = more binding, comparable within an allelic series)
NKX2-4 [8]
  binding signal: 13.2 upbm affinity estimate (log intensity, higher = more binding, comparable within an allelic series)
NKX2-6 [9]
  binding signal: 11.2 upbm affinity estimate (log intensity, higher = more binding, comparable within an allelic series)
NKX3-2 [10]
  binding signal: 12.7 upbm affinity estimate (log intensity, higher = more binding, comparable within an allelic series)
NKX2-5 [2]
  binding signal: 12.8 upbm affinity estimate (log intensity, higher = more binding, comparable within an allelic series)
NKX3-2 [11]
  binding signal: 12.8 upbm affinity estimate (log intensity, higher = more binding, comparable within an allelic series)

## CGAACGCC
NKX2-5 [1]
  binding signal: 8.62 upbm affinity estimate (log intensity, higher = more binding, comparable within an allelic series)
ALX1 [12]
  binding signal: 6.33 upbm affinity estimate (log intensity, higher = more binding, comparable within an allelic series)
ALX1 [13]
  binding signal: 6.32 upbm affinity estimate (log intensity, higher = more binding, comparable within an allelic series)
ALX1 [14]
  binding signal: 6.54 upbm affinity estimate (log intensity, higher = more binding, comparable within an allelic series)
NKX2-5 [2]
  binding signal: 8.69 upbm affinity estimate (log intensity, higher = more binding, comparable within an allelic series)

## ACAAGTGG
NKX2-5 [1]
  binding signal: 12.9 upbm affinity estimate (log intensity, higher = more binding, comparable within an allelic series)
NKX2-4 [4]
  binding signal: 12.6 upbm affinity estimate (log intensity, higher = more binding, comparable within an allelic series)
NKX2-4 [5]
  binding signal: 13.1 upbm affinity estimate (log intensity, higher = more binding, comparable within an allelic series)
NKX2-4 [6]
  binding signal: 12.5 upbm affinity estimate (log intensity, higher = more binding, comparable within an allelic series)
NKX2-6 [3]
  binding signal: 12 upbm affinity estimate (log intensity, higher = more binding, comparable within an allelic series)
NKX2-6 [7]
  binding signal: 13.7 upbm affinity estimate (log intensity, higher = more binding, comparable within an allelic series)
NKX2-4 [8]
  binding signal: 13.2 upbm affinity estimate (log intensity, higher = more binding, comparable within an allelic series)
NKX2-6 [9]
  binding signal: 10.8 upbm affinity estimate (log intensity, higher = more binding, comparable within an allelic series)
NKX3-2 [10]
  binding signal: 12.6 upbm affinity estimate (log intensity, higher = more binding, comparable within an allelic series)
NKX2-5 [2]
  binding signal: 12.8 upbm affinity estimate (log intensity, higher = more binding, comparable within an allelic series)
NKX3-2 [11]
  binding signal: 12.7 upbm affinity estimate (log intensity, higher = more binding, comparable within an allelic series)

## ACGGCGGC
NKX2-5 [1]
  binding signal: 9 upbm affinity estimate (log intensity, higher = more binding, comparable within an allelic series)
HOXB4 [15]
  binding signal: 7.36 upbm affinity estimate (log intensity, higher = more binding, comparable within an allelic series)
HOXB4 [16]
  binding signal: 7.56 upbm affinity estimate (log intensity, higher = more binding, comparable within an allelic series)
NKX2-5 [2]
  binding signal: 8.98 upbm affinity estimate (log intensity, higher = more binding, comparable within an allelic series)

## CCAGCGCG
NKX2-5 [1]
  binding signal: 8.57 upbm affinity estimate (log intensity, higher = more binding, comparable within an allelic series)
NKX2-5 [2]
  binding signal: 8.52 upbm affinity estimate (log intensity, higher = more binding, comparable within an allelic series)

## CGCCCGAG
NKX2-5 [1]
  binding signal: 8.73 upbm affinity estimate (log intensity, higher = more binding, comparable within an allelic series)
HOXB4 [15]
  binding signal: 7.76 upbm affinity estimate (log intensity, higher = more binding, comparable within an allelic series)
HOXB4 [16]
  binding signal: 7.79 upbm affinity estimate (log intensity, higher = more binding, comparable within an allelic series)
NKX2-5 [2]
  binding signal: 8.76 upbm affinity estimate (log intensity, higher = more binding, comparable within an allelic series)

## CCAGGCCG
NKX2-5 [1]
  binding signal: 8.83 upbm affinity estimate (log intensity, higher = more binding, comparable within an allelic series)
NKX2-4 [4]
  binding signal: 9.57 upbm affinity estimate (log intensity, higher = more binding, comparable within an allelic series)
NKX2-4 [5]
  binding signal: 9.57 upbm affinity estimate (log intensity, higher = more binding, comparable within an allelic series)
NKX2-4 [6]
  binding signal: 9.56 upbm affinity estimate (log intensity, higher = more binding, comparable within an allelic series)
NKX2-4 [8]
  binding signal: 9.57 upbm affinity estimate (log intensity, higher = more binding, comparable within an allelic series)
NKX2-5 [2]
  binding signal: 8.78 upbm affinity estimate (log intensity, higher = more binding, comparable within an allelic series)

## CCACTTTA
NKX2-5 [1]
  binding signal: 12.7 upbm affinity estimate (log intensity, higher = more binding, comparable within an allelic series)
NKX2-4 [4]
  binding signal: 12.6 upbm affinity estimate (log intensity, higher = more binding, comparable within an allelic series)
NKX2-4 [5]
  binding signal: 13 upbm affinity estimate (log intensity, higher = more binding, comparable within an allelic series)
NKX2-4 [6]
  binding signal: 12.5 upbm affinity estimate (log intensity, higher = more binding, comparable within an allelic series)
NKX2-6 [3]
  binding signal: 12 upbm affinity estimate (log intensity, higher = more binding, comparable within an allelic series)
ALX1 [12]
  binding signal: 8.4 upbm affinity estimate (log intensity, higher = more binding, comparable within an allelic series)
NKX2-6 [7]
  binding signal: 13.5 upbm affinity estimate (log intensity, higher = more binding, comparable within an allelic series)
ALX1 [13]
  binding signal: 8.44 upbm affinity estimate (log intensity, higher = more binding, comparable within an allelic series)
NKX2-4 [8]
  binding signal: 13.1 upbm affinity estimate (log intensity, higher = more binding, comparable within an allelic series)
NKX2-6 [9]
  binding signal: 10.8 upbm affinity estimate (log intensity, higher = more binding, comparable within an allelic series)
NKX3-2 [10]
  binding signal: 13 upbm affinity estimate (log intensity, higher = more binding, comparable within an allelic series)
ALX1 [14]
  binding signal: 8.77 upbm affinity estimate (log intensity, higher = more binding, comparable within an allelic series)
NKX2-5 [2]
  binding signal: 12.7 upbm affinity estimate (log intensity, higher = more binding, comparable within an allelic series)
NKX3-2 [11]
  binding signal: 13.1 upbm affinity estimate (log intensity, higher = more binding, comparable within an allelic series)
